The panel holds about 79,000 compounds, 15% with a hit somewhere; the sample as a whole holds those more often. A number with no mark means an inactive call. Calls of active or inactive are those of the source. Rule as the data show it: active = growth inhibition above about 70%; inactive = the rest. Where a SMILES comes first, the peptide text is derived from it. [ ]: non-standard residue; d: D form. The star is where a group is joined. ξ: configuration not given here. Cbz = O=C(OCc1ccccc1)*; ξP = O=C(O)C1CCCN1
Key:
[1] = NCI Yeast Anticancer Drug Screen. Data for the rad50 strain (AID 155);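 also: 0% = growth of vehicle-only cultures of the same strain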; settings: S. cerevisiae rad50 strain growth inhibition; at 50.0 µM; hits give high values
How it was run: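 Growth of the mutant yeast was measured after compound exposure and referenced to vehicle-treated cultures.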

[2] = NCI Yeast Anticancer Drug Screen. Data for the mec2-1 strain (AID 157); settings: S. cerevisiae mec2-1 strain, at 50.0 µM, hits give high values
How it was run: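 Each compound was tested on mec2-1 yeast, a strain altered in DNA damage repair or cell cycle control. Growth inhibition is reported relative to vehicle.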

[3] = NCI Yeast Anticancer Drug Screen. Data for the sgs1 mgt1 strain (AID 161);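 also: 0% = growth of cultures given vehicle only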; settings: S. cerevisiae sgs1 mgt1 strain, at 50.0 µM, hits give high values
How it was run: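 Genetically altered yeast, compound exposure, growth inhibition relative to vehicle.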

[4] = NCI Yeast Anticancer Drug Screen. Data for the cln2 rad14 strain (AID 165);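 also: 0% = growth equal to vehicle treated cultures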; settings: S. cerevisiae cln2 rad14 strain, at 50.0 µM, hits give high values
How it was run: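 Test compounds were added to cln2 rad14 yeast cultures; inhibition of growth was then determined by comparison with vehicle treatment.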

[5] = NCI Yeast Anticancer Drug Screen. Data for the bub3 strain (AID 167); settings: S. cerevisiae bub3 mutant strain, at 50.0 µM, hits give high values
How it was run: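 Whole-cell yeast assay. The mutant strain was incubated with compounds, and growth inhibition was determined by comparison with vehicle-treated cells.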

[6] = NCI Yeast Anticancer Drug Screen. Data for the mlh1 rad18 strain (AID 175); settings: S. cerevisiae mlh1 rad18 strain growth inhibition; at 50.0 µM; hits give high values
How it was run: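 Inhibition values reflect reduced growth of mutant yeast versus vehicle-treated controls following compound exposure; the mutations affect DNA damage repair.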

SMILES | growth inhibition [1] | growth inhibition [2] | growth inhibition [3] | growth inhibition [4] | growth inhibition [5] | growth inhibition [6]
CC(/C=N/NC1=NCCCCN1)=N\NC1=NCCCCN1 | -4.95% | -16% | -15.6% | 8.8% | -10.6% | -16.4%
CCCCCc1ccccn1 | 0.9% | 19.1% | -25.4% | -29.3% | 12.1% | -11.2%
CCOC(=O)c1ccc2c(c1)C(C)(SC)C(=O)N2 (configuration not stated) | -12.7% | 0.7% | -2.85% | 4.65% | -6.55% | -1.35%
C/C=C(/C)C(=O)O[C@H]1C[C@@H]2[C@@H](O)c3occ(C)c3C[C@]2(C)[C@@H](C)C1 | 91% (active) | 92.4% (active) | 91.6% (active) | 90% (active) | 90.8% (active) | 90.2% (active)
Cc1cc(=O)[nH]c(NN2C(Cl)C(=O)C2c2ccc([N+](=O)[O-])cc2)n1 (configuration not stated) | 15.8% | -24.2% | 12.7% | 2.7% | 3.85% | -18.8%
COc1ccc(C(C)c2cc3c(cc2OCCO)OCO3)cc1 (configuration not stated) | 8.35% | 6.7% | 44.3% | 18.1% | 41.8% | 45.7%
c1ccc(CCCCc2ccccn2)cc1 | 32% | -13.1% | 31.6% | 0.2% | 27.4% | 25%
Cc1cc(N/N=C/c2ccnc3ccccc23)c2cc3c(cc2n1)OCO3 | 43.4% | 18% | 23.4% | 27% | 31.7% | 20.9%
CCN(CCNc1cc(OC)cc2cccnc12)CC(C)C | 22.8% | 9.65% | 1.8% | 13.8% | 6.85% | 17%
Cc1nc2ccc(N)cc2[nH]c1=O | 16.9% | 7% | 12.8% | 14.5% | 6.5% | 25.3%
ClCC/C(=C(/Cl)c1ccccc1)c1ccccc1 | -0.65% | 5.6% | 6.65% | 4.8% | -14.3% | 3.1%
C1CC(CCC2CCNCC2)CCN1 | 1.6% | 1.15% | 4.15% | -13.4% | 11.7% | 1.55%
O=C1/C(=C/c2ccccc2)N=C2Sc3c(nc[nH]c3=O)N12 | 16.5% | -23.8% | -12.4% | -7.25% | 10.4% | -39.2%
COc1cc(C2c3cc4c(cc3OC(N3CCCCC3)C2C)OCO4)cc(OC)c1OC (configuration not stated) | -13.4% | -20.1% | -18.1% | 0.15% | -23.6% | -12.6%
O=C(O)CCc1ccc(NC(=O)CCl)cc1 | 4.05% | 14.6% | 17.3% | 8.35% | 5.45% | 14.7%
COc1ccc(Oc2nc(=O)n3ccccc3n2)cc1 | -13.4% | 0.65% | -14.6% | -12.6% | 9.45% | -20.7%
OCCCOC(c1ccccc1)(c1ccccc1)c1ccccc1 | -22.9% | -29.4% | -30.2% | 1.55% | -49.8% | -12.9%
C(=N\Nc1nc2ccccc2s1)/c1cccs1 | 16.9% | 33% | 23.6% | 16.1% | 36.4% | 29.4%
O=C(CNC(=O)OCc1ccccc1)NCC(=O)N1CCCC1C(=O)O (stereo not drawn) (Cbz-Gly-Gly-[ξP]-OH) | -1.6% | 1.15% | -4.45% | 0.25% | -3.65% | -23.6%
O=C(O)/C=C/C(O)C1CCCCC1 (configuration not stated) | -31.1% | -8.35% | -0.95% | -23.1% | 1.05% | -4.65%
CCc1ccc(OC/C=C(\C)CCC2OC2(C)CC)cc1 (configuration not stated) | -4.15% | 4.5% | 19.8% | 4% | 32% | -2.8%

SMILES | growth inhibition [1] | growth inhibition [2] | growth inhibition [3] | growth inhibition [4] | growth inhibition [5] | growth inhibition [6]
c1ccc2c(c1)ccc1ccc3ocnc3c12 | 6.45% | -0.95% | -3.15% | -6.6% | 9.15% | 10%
COC1OC(COC(c2ccccc2)(c2ccccc2)c2ccccc2)C2OC12 (configuration not stated) | 44.1% | 5.15% | 22.6% | 11% | 1.3% | 19.7%
CC(C)(Oc1ccc2c(=O)cc(-c3ccccc3)oc2c1)C(=O)Nc1c(Cl)cccc1Cl | 7.95% | -18.8% | 10.2% | -59% | 9.75% | -14.8%
NNC(=O)N/N=C(\CBr)c1ccc(Cl)cc1 | -2.35% | -0.45% | 6.9% | -47.6% | 3.95% | 4.35%
CSC1=C(c2ccc(Cl)cc2)SC(N2CCCCC2)N1c1ccc([N+](=O)[O-])cc1 (configuration not stated) | 0.55% | -0.05% | 1.7% | 5.2% | 5.4% | 4.9%
CCCCN(CC)NC(=S)Nc1ccccc1 | -9.25% | 9.7% | -3.3% | -18.4% | 17.9% | 5.6%
Cn1c(=O)c2ncn(CC3CCCCC3)c2n(C)c1=O | 6.15% | 11.6% | 5.05% | -5.9% | 2.05% | -4.95%
CC(C)(C)n1nc(C2CC2)c(Br)c1NC(=O)c1ccc(Cl)cc1 | -4.45% | -0.95% | 22.9% | 0.45% | 11.1% | 1.7%
O=C(Nc1cccc(O)c1)c1ccccc1Cl | 9.3% | -6% | -15.4% | -86.3% | -11.9% | -30.1%
N#Cc1ccc(Sc2ccccc2)cc1C#N | 12.8% | -8.7% | 24.4% | 10.2% | 24.9% | 0.6%
N#CCCC(CC#N)C1([N+](=O)[O-])CCCCC1 (configuration not stated) | 23.8% | 29.2% | 7.85% | 53.1% | 32.8% | 3.55%
CSc1ccc(NC(=O)Nc2ccc(Cl)cc2C(=O)c2ccccc2)cc1 | 96.5% (active) | 97.8% (active) | 93.7% (active) | 98% (active) | 88.5% (active) | 97.8% (active)
O=C1C2=C(CCC2)C(=O)N1c1ccc(N2C(=O)C3=C(CCC3)C2=O)cc1 | -12.6% | -4.55% | -16.2% | -15.4% | -10.6% | -13.2%
O=[N+]([O-])c1cc(F)cc(F)c1Nc1ccccc1 | 2.85% | -11.4% | 2.2% | 3.1% | 0.5% | 17.6%
OC(c1ccccc1)C1(O)CCCCC1 (configuration not stated) | -10.8% | -5.25% | -1.7% | -52.5% | -17.1% | 9.75%
Brc1ccc(Br)c2nc(/C=C/c3ccccc3)ccc12 | 11.8% | 1.85% | -7% | -22.6% | 2.45% | 8.25%
COc1ccc(C2(C#N)CCCC2)cc1 | 5.8% | 12.4% | 0.95% | -30.6% | 0.7% | 8.7%
CCN1CCCCC(=N\O)/C(=N/O)CCCC1 | -12.8% | -12.2% | -20.1% | -4.2% | -51.6% | -11.8%
CSc1ccc(NC(=O)N(Cc2ccccc2)c2ccccc2)cc1 | 3.75% | 16.9% | 11.9% | -6.4% | 19.2% | 13.8%
CCc1ccc(NC(=O)Nc2cccc(Cl)c2)cc1 | -5.8% | 14.4% | -5.35% | -19.6% | -0.55% | 4.9%
NS(=O)(=O)c1ccc(NC(=O)c2cccc3c(=O)c4ccccc4[nH]c23)cc1 | -2.55% | -1.95% | -13.2% | 14.8% | -6% | -14.1%

Source: PubChem BioAssay (NCI)
